Where “and” joins values, the source holds several entries; their conditions need not be identical. Equal entries are not always repeated. The campaign covered roughly 5,500 compounds. About 2,000 (36%) were called active. Roughly 18% stayed inconclusive and do not appear here. Rule as the data show it: active = normalized growth mostly below about 0.91 (no sharp cut-off); inconclusive = no clear call, values can overlap the other calls; inactive = mostly above about 0.92. Some of the results follow.
Assay: chemical genetic growth profiling, strain panel (AID 1159580);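 also: tested at 20 µM; growth read once vehicle control cultures reached saturation at 30 °C; 1 = growth at the plate median or of vehicle wells; lower values mean less growth of the strain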
Conditions: S. cerevisiae deletion strains, growth OD

Measured: normalized growth

Nc1c2ccccc2nc2ccccc12 (tested in a mixture with another compound)
inactive: locus YBR021W, strain FUR4, hits give low values 0.985 | locus YBR171W, strain sec66, hits give low values 0.964 | locus YBR229C, strain ROT2, hits give low values 0.976 | locus YDL185W, strain tfp1, hits give low values 0.998 | locus YDR001C, strain nth1, hits give low values 0.956 | locus YDR334W, strain swr1, hits give low values 0.943 | locus YER110C, hits give low values 0.996 | locus YGL167C, strain pmr1, hits give low values 0.927 | locus YJL129C, strain trk1, hits give low values 1.02 | locus YJL134W, strain LCB3, hits give low values 0.982 | locus YJL168C, strain set2, hits give low values 0.946
active: locus YAL013W, strain DEP1, hits give low values 0.822 | locus YAL021C, strain ccr4, hits give low values 0.67 | locus YAL026C, strain drs2, hits give low values 0.541 | locus YAL030W, strain snc1, hits give low values 0.679 | locus YBL061C, strain skt5, hits give low values 0.795 | locus YBR009C, strain hhf1, hits give low values 0.495 | locus YBR023C, strain chs3, hits give low values 0.751 | locus YBR231C, strain swc5, hits give low values 0.677 | locus YBR279W, strain paf1, hits give low values 0.555 | locus YCL011C, strain gbp2, hits give low values 0.704 | locus YCL016C, strain dcc1, hits give low values 0.467 | locus YCL029C, strain bik1, hits give low values 0.485 | locus YCL061C, strain MRC1, hits give low values 0.842 | locus YCL069W, strain vba3, hits give low values 0.777 | locus YCR088W, strain abp1, hits give low values 0.682 | locus YDL005C, strain med2, hits give low values 0.801 | locus YDL035C, strain GPR1, hits give low values 0.507 | locus YDL040C, strain nat1, hits give low values 0.875 | locus YDL074C, strain BRE1, hits give low values 0.498 | locus YDL101C, strain DUN1, hits give low values 0.76 | locus YDL134C, strain PPH21, hits give low values 0.629 | locus YDL192W, strain arf1, hits give low values 0.691 | locus YDR069C, strain doa4, hits give low values 0.519 | locus YDR101C, strain arx1, hits give low values 0.593 | locus YDR137W, strain rgp1, hits give low values 0.572 | locus YDR150W, strain NUM1, hits give low values 0.883 | locus YDR159W, strain sac3, hits give low values 0.773 | locus YDR162C, strain NBP2, hits give low values 0.718 | locus YDR297W, strain sur2, hits give low values 0.749 | locus YDR318W, strain mcm21, hits give low values 0.655 | locus YDR335W, strain msn5, hits give low values 0.807 | locus YDR388W, hits give low values 0.406 | locus YDR392W, strain spt3, hits give low values 0.6 | locus YDR502C, strain sam2, hits give low values 0.606 | locus YEL003W, strain gim4, hits give low values 0.665 | locus YEL037C, strain rad23, hits give low values 0.763 | locus YEL061C, strain CIN8 (second series), hits give low values 0.887 | locus YEL061C, strain CIN8, hits give low values 0.838 | locus YER015W, strain faa2, hits give low values 0.821 | locus YER016W, strain bim1, hits give low values 0.686 | locus YER111C, strain swi4, hits give low values 0.904 | locus YER155C, strain BEM2 (second series), hits give low values 0.774 | locus YER155C, strain BEM2, hits give low values 0.89 | locus YER167W, strain BCK2, hits give low values 0.58 | locus YFR010W, strain ubp6, hits give low values 0.627 | locus YGL078C, strain dbp3, hits give low values 0.778 | locus YGL086W, strain mad1, hits give low values 0.618 | locus YGL173C, strain kem1, hits give low values 0.656 | locus YGL227W, strain vid30, hits give low values 0.836 | locus YGL240W, strain doc1, hits give low values 0.874 | locus YGL248W, strain PDE1, hits give low values 0.559 | locus YGL253W, strain hxk2, hits give low values 0.582 | locus YGR078C, strain PAC10, hits give low values 0.703 | locus YGR135W, strain pre9, hits give low values 0.704 | locus YGR229C, strain SMI1, hits give low values 0.68 | locus YGR252W, strain gcn5, hits give low values 0.461 | locus YHR013C, strain ard1, hits give low values 0.494 | locus YHR027C, strain rpn1, hits give low values 0.853 | locus YHR030C, strain SLT2, hits give low values 0.749 and 0.474 | locus YHR079C, strain IRE1 (second series), hits give low values 0.531 | locus YHR079C, strain IRE1, hits give low values 0.484 | locus YHR129C, strain ARP1, hits give low values 0.781 | locus YHR142W, strain chs7, hits give low values 0.729 | locus YHR200W, strain rpn10, hits give low values 0.735 | locus YIL066C, strain RNR3, hits give low values 0.775 | locus YIL073C, strain SPO22, hits give low values 0.535 | locus YIL125W, strain kgd1, hits give low values 0.9 | locus YIR030C, strain dcg1, hits give low values 0.575 | locus YJL092W, strain hpr5, hits give low values 0.802 | locus YJL095W, strain BCK1 (second series), hits give low values 0.766 | locus YJL095W, strain BCK1, hits give low values 0.474 and 0.436 | locus YJL115W, strain asf1, hits give low values 0.849 | locus YJL154C, strain vps35, hits give low values 0.859 | locus YJL164C, strain tpk1, hits give low values 0.562 | locus YJL166W, strain qcr8, hits give low values 0.693 | locus YJL187C, strain SWE1 (second series), hits give low values 0.565 | locus YJL187C, strain SWE1, hits give low values 0.813 | locus YJR043C, strain POL32, hits give low values 0.686 | locus YJR066W, strain TOR1, hits give low values 0.397 | locus YJR075W, strain HOC1, hits give low values 0.505

— PubChem BioAssay AID1159580 (chemical genetic matrix, 2015)
